# From paper PMC7862700, “An all-to-all approach to the identification of sequence-specific readers for epigenetic DNA modifications on cytosine”
# Key:
# Test in all cases: DAPPL (digital affinity profiling via proximity ligation, sequencing); 10 mM Tris-HCl pH 7.5, 50 mM NaCl, 1 mM DTT, 4% glycerol, room temperature, 30 min; GST-TFs on glutathione beads, 16-mer random dsDNA library, 0.1% formaldehyde crosslink after washing; high values mean tight binding
# Conditions in all cases: protein: recombinant; tags: N-terminal GST; dsDNA, one strand shown
# [1] = target: T1, ELK1 (Homo sapiens, UniProt P19419 1-428)
# T1 sequence: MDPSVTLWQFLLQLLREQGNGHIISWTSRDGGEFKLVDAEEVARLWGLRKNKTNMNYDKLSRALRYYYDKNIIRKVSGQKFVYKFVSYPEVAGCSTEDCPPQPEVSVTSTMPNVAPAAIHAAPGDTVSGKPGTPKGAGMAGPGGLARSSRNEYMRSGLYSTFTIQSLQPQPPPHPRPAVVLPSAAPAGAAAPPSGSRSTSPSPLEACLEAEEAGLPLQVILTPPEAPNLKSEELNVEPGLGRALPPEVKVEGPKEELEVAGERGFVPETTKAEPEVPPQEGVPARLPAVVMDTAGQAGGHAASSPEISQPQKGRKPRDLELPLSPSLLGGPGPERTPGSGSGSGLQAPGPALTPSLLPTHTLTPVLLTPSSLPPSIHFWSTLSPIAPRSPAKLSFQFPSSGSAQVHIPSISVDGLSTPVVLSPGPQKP
# Summary of the method: (§1)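 Beads coated with glutathione captured GST-fused human transcription factors that had been expressed in yeast, and the factors were then given DNA barcodes and pooled with a tag-only sample. The pools were incubated with 200 nmole of a random double-stranded 16-mer DNA library in Tris/NaCl/DTT/glycerol buffer for 30 min at room temperature, washed, crosslinked with 0.1% formaldehyde and proximity-ligated with BsaI/T4 ligase at 37 °C for 1 h. PCR amplification and Illumina NextSeq500 sequencing came last. Binding signal is each hexamer's read frequency for a factor divided by its frequency for the tag-only sample.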
# [2] = target: T2, ERG (Homo sapiens, UniProt P11308 1-479)
# T2 sequence: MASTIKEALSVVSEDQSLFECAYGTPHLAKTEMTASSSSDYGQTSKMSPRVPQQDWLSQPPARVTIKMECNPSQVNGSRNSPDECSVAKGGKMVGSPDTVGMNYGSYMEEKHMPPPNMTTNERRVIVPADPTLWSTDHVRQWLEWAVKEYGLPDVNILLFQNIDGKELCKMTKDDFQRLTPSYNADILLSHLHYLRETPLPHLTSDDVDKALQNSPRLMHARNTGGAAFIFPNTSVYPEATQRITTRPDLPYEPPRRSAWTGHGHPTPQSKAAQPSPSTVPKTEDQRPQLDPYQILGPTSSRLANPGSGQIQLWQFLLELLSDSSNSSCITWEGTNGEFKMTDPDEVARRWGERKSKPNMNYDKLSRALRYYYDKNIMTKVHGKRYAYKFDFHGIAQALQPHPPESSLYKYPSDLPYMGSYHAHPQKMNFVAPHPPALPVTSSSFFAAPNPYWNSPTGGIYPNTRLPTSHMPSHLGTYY
# Summary of the method: as §1
# [3] = target: ELF1 (Homo sapiens, UniProt P32519 1-619)
# Sequence of ELF1 (P32519 whole entry): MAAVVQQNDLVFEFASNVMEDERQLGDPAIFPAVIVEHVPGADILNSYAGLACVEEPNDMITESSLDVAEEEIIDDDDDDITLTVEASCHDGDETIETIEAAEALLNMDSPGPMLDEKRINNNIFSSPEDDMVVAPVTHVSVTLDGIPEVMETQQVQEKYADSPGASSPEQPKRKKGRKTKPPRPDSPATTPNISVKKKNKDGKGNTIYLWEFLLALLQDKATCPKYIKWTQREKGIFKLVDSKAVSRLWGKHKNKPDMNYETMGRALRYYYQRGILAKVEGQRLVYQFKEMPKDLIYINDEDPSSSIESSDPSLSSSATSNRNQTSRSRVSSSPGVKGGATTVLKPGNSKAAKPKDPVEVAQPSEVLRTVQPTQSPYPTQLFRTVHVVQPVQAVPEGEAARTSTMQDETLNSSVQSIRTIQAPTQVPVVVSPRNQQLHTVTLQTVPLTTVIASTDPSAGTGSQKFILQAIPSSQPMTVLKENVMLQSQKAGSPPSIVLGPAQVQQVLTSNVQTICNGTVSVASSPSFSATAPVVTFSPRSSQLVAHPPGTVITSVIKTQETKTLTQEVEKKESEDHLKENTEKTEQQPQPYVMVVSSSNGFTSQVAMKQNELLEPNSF
# Summary of the method: as §1
# [4] = target: T3, EHF (Homo sapiens, UniProt Q9NZC4 1-300)
# T3 sequence: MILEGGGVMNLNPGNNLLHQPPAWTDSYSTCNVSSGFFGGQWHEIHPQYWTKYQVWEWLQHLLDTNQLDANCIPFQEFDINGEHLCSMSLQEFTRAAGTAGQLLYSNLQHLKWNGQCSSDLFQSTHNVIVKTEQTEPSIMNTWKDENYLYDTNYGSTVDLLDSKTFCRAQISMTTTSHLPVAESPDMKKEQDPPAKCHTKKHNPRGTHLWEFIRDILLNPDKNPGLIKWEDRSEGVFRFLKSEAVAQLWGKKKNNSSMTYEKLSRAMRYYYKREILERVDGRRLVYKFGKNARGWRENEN
# Summary of the method: as §1
# [5] = target: T4, SPIC (Homo sapiens, UniProt Q8N5J4 1-248)
# T4 sequence: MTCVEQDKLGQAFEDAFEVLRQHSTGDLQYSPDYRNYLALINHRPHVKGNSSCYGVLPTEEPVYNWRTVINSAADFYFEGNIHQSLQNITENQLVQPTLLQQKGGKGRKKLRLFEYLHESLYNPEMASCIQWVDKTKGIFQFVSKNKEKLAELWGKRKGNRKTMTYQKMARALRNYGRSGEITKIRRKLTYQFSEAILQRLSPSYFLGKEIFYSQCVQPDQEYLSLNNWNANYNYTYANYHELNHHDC
# Summary of the method: as §1
# [6] = target: ELF4 (Homo sapiens, UniProt Q99607 1-663)
# Sequence of ELF4 (Q99607 whole entry): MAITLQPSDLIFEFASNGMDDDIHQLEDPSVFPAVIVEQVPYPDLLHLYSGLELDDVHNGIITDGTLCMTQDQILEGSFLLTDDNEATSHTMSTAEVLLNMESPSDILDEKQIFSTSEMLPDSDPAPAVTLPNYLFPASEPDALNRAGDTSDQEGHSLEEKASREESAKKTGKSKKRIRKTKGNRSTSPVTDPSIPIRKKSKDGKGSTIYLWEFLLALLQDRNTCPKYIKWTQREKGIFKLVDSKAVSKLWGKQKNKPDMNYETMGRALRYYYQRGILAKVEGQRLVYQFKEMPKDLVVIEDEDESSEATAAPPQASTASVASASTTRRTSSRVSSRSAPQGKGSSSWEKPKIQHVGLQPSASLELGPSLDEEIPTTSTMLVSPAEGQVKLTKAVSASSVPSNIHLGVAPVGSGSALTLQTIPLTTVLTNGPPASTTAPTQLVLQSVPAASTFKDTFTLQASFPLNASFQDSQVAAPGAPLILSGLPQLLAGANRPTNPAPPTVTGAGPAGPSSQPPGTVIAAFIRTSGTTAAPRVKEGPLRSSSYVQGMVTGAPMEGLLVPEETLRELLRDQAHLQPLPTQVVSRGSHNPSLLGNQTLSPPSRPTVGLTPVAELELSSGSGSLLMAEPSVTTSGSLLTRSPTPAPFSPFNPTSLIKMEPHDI
# Summary of the method: as §1
# [7] = target: T5, ELK4 (Homo sapiens, UniProt P28324-2 1-405)
# T5 sequence: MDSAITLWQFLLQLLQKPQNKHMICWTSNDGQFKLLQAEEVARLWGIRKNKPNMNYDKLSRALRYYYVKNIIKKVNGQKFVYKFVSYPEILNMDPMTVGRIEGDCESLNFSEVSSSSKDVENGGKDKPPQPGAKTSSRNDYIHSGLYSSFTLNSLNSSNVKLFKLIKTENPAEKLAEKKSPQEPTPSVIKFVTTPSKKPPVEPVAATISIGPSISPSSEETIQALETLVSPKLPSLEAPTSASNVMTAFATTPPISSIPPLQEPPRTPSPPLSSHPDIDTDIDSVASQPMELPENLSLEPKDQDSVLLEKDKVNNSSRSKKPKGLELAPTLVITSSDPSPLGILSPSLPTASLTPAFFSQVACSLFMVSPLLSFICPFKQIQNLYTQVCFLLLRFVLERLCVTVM
# Summary of the method: as §1
# [8] = target: T6, ERF (Homo sapiens, UniProt P50548 1-548)
# T6 sequence: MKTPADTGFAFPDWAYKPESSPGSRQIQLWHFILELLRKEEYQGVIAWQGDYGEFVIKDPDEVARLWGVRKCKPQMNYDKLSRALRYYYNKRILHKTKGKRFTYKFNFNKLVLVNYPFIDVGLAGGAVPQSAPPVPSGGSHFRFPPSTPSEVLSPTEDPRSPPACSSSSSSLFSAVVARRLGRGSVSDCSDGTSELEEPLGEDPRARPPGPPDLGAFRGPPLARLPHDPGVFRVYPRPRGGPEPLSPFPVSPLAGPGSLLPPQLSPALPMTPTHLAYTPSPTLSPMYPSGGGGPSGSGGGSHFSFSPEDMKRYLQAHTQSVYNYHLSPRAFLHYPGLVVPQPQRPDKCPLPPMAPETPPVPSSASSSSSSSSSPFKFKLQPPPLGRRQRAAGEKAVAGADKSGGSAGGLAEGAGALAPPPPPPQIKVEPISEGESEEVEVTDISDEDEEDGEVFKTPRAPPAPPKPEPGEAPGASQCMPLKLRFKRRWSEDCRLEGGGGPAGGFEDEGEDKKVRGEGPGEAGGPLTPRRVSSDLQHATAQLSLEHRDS
# Summary of the method: as §1
# [9] = target: T7, ETV3L (Homo sapiens, UniProt Q6ZN32 1-361)
# T7 sequence: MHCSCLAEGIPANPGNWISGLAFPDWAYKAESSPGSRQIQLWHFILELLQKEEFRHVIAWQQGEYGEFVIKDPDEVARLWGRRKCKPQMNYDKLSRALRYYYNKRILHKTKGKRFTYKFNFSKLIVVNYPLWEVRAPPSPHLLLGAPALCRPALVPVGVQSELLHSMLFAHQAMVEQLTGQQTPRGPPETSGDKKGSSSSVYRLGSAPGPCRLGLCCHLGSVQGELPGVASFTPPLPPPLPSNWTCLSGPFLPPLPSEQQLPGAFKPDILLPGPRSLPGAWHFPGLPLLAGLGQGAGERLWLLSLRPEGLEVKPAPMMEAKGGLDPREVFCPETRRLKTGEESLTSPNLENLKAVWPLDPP
# Summary of the method: as §1
# [10] = target: T8, ETV3 (Homo sapiens, UniProt P41162-2 1-143)
# T8 sequence: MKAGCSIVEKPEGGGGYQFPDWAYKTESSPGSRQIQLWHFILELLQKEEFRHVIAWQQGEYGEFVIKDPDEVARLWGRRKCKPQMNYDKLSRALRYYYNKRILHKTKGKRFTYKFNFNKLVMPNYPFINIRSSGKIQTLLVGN
# Summary of the method: as §1
# [11] = target: T9, GABPA (Homo sapiens, UniProt Q06546 1-454)
# T9 sequence: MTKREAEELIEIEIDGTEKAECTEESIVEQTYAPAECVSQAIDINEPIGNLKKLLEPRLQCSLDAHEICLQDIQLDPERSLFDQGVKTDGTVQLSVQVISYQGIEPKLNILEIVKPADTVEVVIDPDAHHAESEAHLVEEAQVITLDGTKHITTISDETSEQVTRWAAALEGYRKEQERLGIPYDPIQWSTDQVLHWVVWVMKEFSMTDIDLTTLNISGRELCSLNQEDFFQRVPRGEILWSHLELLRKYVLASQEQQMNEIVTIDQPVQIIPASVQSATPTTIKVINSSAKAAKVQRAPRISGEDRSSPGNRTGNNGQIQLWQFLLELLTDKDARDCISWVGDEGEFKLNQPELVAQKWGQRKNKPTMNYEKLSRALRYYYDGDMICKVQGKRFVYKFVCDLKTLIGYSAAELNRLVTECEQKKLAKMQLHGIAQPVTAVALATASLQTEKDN
# Summary of the method: as §1
# [12] = target: T10, ELF3 (Homo sapiens, UniProt P78545 1-371)
# T10 sequence: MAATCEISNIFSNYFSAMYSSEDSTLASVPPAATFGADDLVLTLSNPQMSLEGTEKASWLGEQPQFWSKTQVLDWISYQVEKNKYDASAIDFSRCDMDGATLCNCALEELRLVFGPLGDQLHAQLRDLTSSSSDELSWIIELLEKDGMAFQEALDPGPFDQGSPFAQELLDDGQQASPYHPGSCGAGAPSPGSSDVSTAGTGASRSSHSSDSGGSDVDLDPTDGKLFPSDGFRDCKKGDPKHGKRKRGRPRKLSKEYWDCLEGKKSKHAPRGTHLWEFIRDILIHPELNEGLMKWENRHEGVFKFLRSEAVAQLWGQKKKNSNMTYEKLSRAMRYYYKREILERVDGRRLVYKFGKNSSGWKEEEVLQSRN
# Summary of the method: as §1
# [13] = target: T11, ETV7 (Homo sapiens, UniProt Q9Y603 1-341)
# T11 sequence: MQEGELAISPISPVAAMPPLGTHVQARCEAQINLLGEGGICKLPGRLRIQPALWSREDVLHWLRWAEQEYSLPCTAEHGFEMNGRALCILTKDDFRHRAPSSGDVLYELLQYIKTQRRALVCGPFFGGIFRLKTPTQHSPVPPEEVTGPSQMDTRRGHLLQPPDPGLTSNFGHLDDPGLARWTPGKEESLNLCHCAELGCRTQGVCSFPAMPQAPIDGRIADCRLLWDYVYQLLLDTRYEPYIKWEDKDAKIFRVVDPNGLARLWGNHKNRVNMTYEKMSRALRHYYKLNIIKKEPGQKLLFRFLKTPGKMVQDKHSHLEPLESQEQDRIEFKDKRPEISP
# Summary of the method: as §1
# [14] = target: ETV6 (Homo sapiens, UniProt P41212 1-452)
# Sequence of ETV6 (P41212 whole entry): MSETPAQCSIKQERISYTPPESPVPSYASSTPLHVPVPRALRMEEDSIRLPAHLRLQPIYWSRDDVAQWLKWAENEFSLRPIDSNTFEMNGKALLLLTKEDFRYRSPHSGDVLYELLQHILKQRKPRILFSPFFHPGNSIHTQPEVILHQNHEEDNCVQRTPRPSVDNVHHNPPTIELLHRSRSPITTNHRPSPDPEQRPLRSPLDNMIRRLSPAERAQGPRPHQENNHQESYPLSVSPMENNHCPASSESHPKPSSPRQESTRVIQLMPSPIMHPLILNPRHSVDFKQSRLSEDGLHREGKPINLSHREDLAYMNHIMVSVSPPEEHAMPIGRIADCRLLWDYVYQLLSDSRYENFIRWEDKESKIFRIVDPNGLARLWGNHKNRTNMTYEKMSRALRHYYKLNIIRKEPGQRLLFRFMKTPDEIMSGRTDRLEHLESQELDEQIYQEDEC
# Summary of the method: as §1
# [15] = target: T12, ETS2 (Homo sapiens, UniProt P15036 1-469)
# T12 sequence: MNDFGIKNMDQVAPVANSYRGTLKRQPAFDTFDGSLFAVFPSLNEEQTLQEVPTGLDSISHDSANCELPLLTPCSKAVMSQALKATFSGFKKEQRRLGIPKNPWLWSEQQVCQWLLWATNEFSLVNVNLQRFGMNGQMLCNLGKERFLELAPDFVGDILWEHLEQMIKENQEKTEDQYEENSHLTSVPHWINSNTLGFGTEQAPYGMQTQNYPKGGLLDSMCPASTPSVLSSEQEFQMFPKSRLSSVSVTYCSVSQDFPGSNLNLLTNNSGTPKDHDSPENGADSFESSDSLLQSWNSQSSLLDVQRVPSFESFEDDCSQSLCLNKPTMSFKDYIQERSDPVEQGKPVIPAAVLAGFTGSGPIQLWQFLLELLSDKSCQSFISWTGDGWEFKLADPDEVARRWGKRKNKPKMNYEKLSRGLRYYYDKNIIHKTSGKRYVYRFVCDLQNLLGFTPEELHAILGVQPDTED
# Summary of the method: as §1
# [16] = target: T13, SPDEF (Homo sapiens, UniProt O95238 1-335)
# T13 sequence: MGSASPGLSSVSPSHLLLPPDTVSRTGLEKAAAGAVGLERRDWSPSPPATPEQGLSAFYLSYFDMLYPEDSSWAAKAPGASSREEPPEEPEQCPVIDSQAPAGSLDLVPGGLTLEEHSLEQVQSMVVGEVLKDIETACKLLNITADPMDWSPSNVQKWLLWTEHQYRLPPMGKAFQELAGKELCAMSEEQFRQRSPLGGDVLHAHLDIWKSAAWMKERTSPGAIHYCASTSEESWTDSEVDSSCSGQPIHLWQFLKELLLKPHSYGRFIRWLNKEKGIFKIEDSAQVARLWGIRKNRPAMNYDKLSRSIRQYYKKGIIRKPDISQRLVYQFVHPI
# Summary of the method: as §1
sequence,measurement,setting,value
CGCCAT,binding signal,[1],"1.01 fold enrichment (6-mer frequency, TF over GST control)"
same,binding signal,[2],"1.02 fold enrichment (6-mer frequency, TF over GST control)"
same,binding signal,[3],"1.02 fold enrichment (6-mer frequency, TF over GST control)"
same,binding signal,[4],"1.01 fold enrichment (6-mer frequency, TF over GST control)"
same,binding signal,[5],"1.06 fold enrichment (6-mer frequency, TF over GST control)"
same,binding signal,[6],"1.12 fold enrichment (6-mer frequency, TF over GST control)"
same,binding signal,[7],"1.1 fold enrichment (6-mer frequency, TF over GST control)"
same,binding signal,[8],"1.08 fold enrichment (6-mer frequency, TF over GST control)"
same,binding signal,[9],"1.08 fold enrichment (6-mer frequency, TF over GST control)"
same,binding signal,[10],"1.02 fold enrichment (6-mer frequency, TF over GST control)"
TTGGAA,binding signal,[11],"1.03 fold enrichment (6-mer frequency, TF over GST control)"
same,binding signal,[4],"1.04 fold enrichment (6-mer frequency, TF over GST control)"
same,binding signal,[12],"1.06 fold enrichment (6-mer frequency, TF over GST control)"
same,binding signal,[13],"1 fold enrichment (6-mer frequency, TF over GST control)"
same,binding signal,[14],"1.03 fold enrichment (6-mer frequency, TF over GST control)"
TAGGTA,binding signal,[1],"1.06 fold enrichment (6-mer frequency, TF over GST control)"
same,binding signal,[12],"1.12 fold enrichment (6-mer frequency, TF over GST control)"
same,binding signal,[8],"1.08 fold enrichment (6-mer frequency, TF over GST control)"
same,binding signal,[9],"1.01 fold enrichment (6-mer frequency, TF over GST control)"
same,binding signal,[15],"1.03 fold enrichment (6-mer frequency, TF over GST control)"
same,binding signal,[16],"1.02 fold enrichment (6-mer frequency, TF over GST control)"
same,binding signal,[13],"1.1 fold enrichment (6-mer frequency, TF over GST control)"
